Measured values taken from PubChem BioAssay (NCI).
The panel holds about 83,000 compounds, 20% with a hit somewhere; the sample as a whole holds those more often.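 Percent growth is the endpoint: 0 to 100 indicates growth inhibition (40 means 60% inhibition), 0 means no net growth, and negative values indicate cell death.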 Unmarked numbers belong to inactive results. Activity calls are given as the source filed them. Rule for the calls: active = growth percent below 10; inactive = the rest. *1 amine or outer side, *2 acyl side, *3 side chain or, on linkers, in order; H or OH if unused. Where a SMILES comes first, the peptide text is derived from it. [ ]: non-standard residue; d: D form. The star is where a group is joined. X5 = CCC(=O)CC1CC(C)CC(C(=O)[*:2])N1[*:1]; X4 = CCCCCCCCC(C)C(=O)*; Aib = CC(C)(N)C(=O)O; X6 = CC(CN(C)CCO)N*

Columns and labels:
Assay in all cases: NCI-60 one-dose screen, 48 h (100 = growth as untreated, 0 = no growth, -100 = all killed)
Conditions in all cases: 10 µM unless noted
[1] = tested on: NCI-H23 lung
[2] = tested on: NCI-H226 lung
[3] = tested on: NCI-H322M lung
[4] = tested on: HOP-62 NSCLC
[5] = tested on: NCI-H460 lung
[6] = tested on: HOP-92 NSCLC
[7] = tested on: NCI-H522 lung
[8] = tested on: A549/ATCC NSCLC
[9] = tested on: 786-0 renal
[10] = tested on: COLO 205 colon
[11] = tested on: DU-145 prostate
[12] = tested on: K-562 leukemia
[13] = tested on: MALME-3M melanoma
[14] = tested on: MDA-MB-231 breast
[15] = tested on: RXF 393 renal
[16] = tested on: SF-268 CNS
[17] = tested on: SF-295 CNS
[18] = tested on: SF-539 CNS
[19] = tested on: UACC-257 melanoma
[20] = tested on: M14 melanoma

SMILES | growth [1] | growth [2] | growth [3] | growth [4] | growth [5] | growth [6] | growth [7] | growth [8] | growth [9] | growth [10] | growth [11] | growth [12] | growth [13] | growth [14] | growth [15] | growth [16] | growth [17] | growth [18] | growth [19] | growth [20]
S=C1SCN(Cc2cccs2)CN1Cc1cccs1 | 107% | 104% | 99.4% | 122% | 101% | 79.9% | 46.7% | 96.8% | 102% | 108% | 110% | 63.6% | 107% | 93.4% | 104% | 100% | 104% | 96.8% | 94.5% | 94.3%
OC(c1cc(-c2ccc(Cl)cc2)nc2c(Cl)cccc12)C1CCCCN1 (configuration not stated) | -9.58% (active) | -44.1% (active) | -54.8% (active) | -92.2% (active) | -87.4% (active) | -29.4% (active) | -89.1% (active) | -82.9% (active) | -75% (active) | -91.1% (active) | -96.3% (active) | -30.9% (active) | -50.2% (active) | -71.1% (active) | -98.1% (active) | -65.7% (active) | -80.8% (active) | -72.4% (active) | -77% (active) | 
Cc1ccccc1N=C(N)Nc1ccccc1C (tested in a mixture with another compound) | 94.8% | 97.1% | 99.4% | 84.7% | 76.1% | 76.5% | 4.48% (active) | 74.4% | 73.9% | 85.5% | 84.3% | 85.8% | 102% | 68.5% | 94.7% | 72.2% | 104% | 72.4% | 97.5% | 
COC1CC(C)C(OC)c2cc(O)cc(c2O)NC(=O)/C(C)=C/C=C\C(C)C(OC(N)=O)/C(C)=C\C(C)C1OC (configuration not stated) | 39.4% | 47.8% | 54.1% | 37.9% | 9.42% (active) | 11.4% | -67.4% (active) | 13.3% | 31.3% | -0.179% (active) | -29.7% (active) | -58.6% (active) | 32.1% | 32.4% | -20.5% (active) | 63.1% | -15.9% (active) | 6.34% (active) | 14.4% | 
CCC(C)C(N)C(=O)NC(CC(N)=O)C(=O)NC(CC(C)C)C(=O)NC(CCCCN)C(=O)NC(C)C(=O)NC(CC(C)C)C(=O)NC(C)C(=O)NC(C)C(=O)NC(CC(C)C)C(=O)NC(C)C(=O)NC(CCCCN)C(=O)NC(CCCCN)C(=O)NC(C(=O)NC(CC(C)C)C(N)=O)C(C)CC (configuration not stated) | 82.1% | 113% | 100% | 74.9% | 79.3% | 61% | 85.2% | 90.3% | 68.1% | 90% | 57.9% | 82.5% | 52.1% | 62.1% | 39.6% | 66.8% | 106% | 35.6% | 104% | 
Cc1ccc(/C=C2\CNC/C(=C\c3ccc(C)cc3)C2=O)cc1 | 2.76% (active) | -63.2% (active) | 22.9% | 4.5% (active) | -47.1% (active) | 11% | -54% (active) | -53.7% (active) | -71.5% (active) | -70.5% (active) | -87.5% (active) | -28.5% (active) | 29.4% | -15.9% (active) | -57.4% (active) | -8.61% (active) | -5.11% (active) | -64.5% (active) | -21.1% (active) | 
O=C1C=CC(=O)N1c1cccc2c1CCCC2 | 106% | 96.4% | 91.9% | 105% | 109% | 84.2% | 11.6% | 104% | 105% | 49.1% | 103% | 57.1% | 85.5% | 106% | 94.1% | 101% | 90.6% | 105% | 103% | 110%
CC1(C)CCCC2=C1C(=O)N(SC(Cl)(Cl)Cl)C2=O | 101% | 93.6% | 101% | 98.2% | 109% | 89.5% | -73.2% (active) | 92.6% | 95% | 69.8% | 102% | 43.1% | 75.9% | 95.9% | 90% | 103% | 84.5% | 95.9% | 97.2% | 93.6%
CCCCCCCCCCCC1=NCCCN1CCCC | 94.2% | 103% | 98.1% | 94.6% | 101% | 74.8% | 97.6% | 97.6% | 99.1% | 98% | 103% | 80.3% | 106% | 78.8% | 122% | 101% | 101% | 110% | 92.3% | 100%
c1ccc(-c2cccc(-c3ccccn3)n2)nc1 | 21.3% | 4.69% (active) | 26.9% | 7.3% (active) | 3.53% (active) | 42.4% | 18.3% | 9.52% (active) | 16.2% | 4.26% (active) | 17.8% | 4.95% (active) | 3.68% (active) | 44.1% | 26.2% | 19.9% | 19.5% | 5.87% (active) | -4.86% (active) | -17.8% (active)
Cc1cc2cccnc2c2ncccc12 | 18.7% | -2.12% (active) | 40.4% | 12% | 0.789% (active) | 44.6% | 22.1% | 12.3% | 18.9% | 9.8% (active) | 20.7% | 14.3% | 49.3% | 44.2% | 13.3% | 15.9% | 28.5% | 13% | -1.02% (active) | 
Cn1c(-c2ccccc2)c(/C=C/C2=[N+](C)c3ccccc3C2(C)C)c2ccccc21 | 7.45% (active) | 13.5% | 50.3% | 10.2% | 2.46% (active) | -17.1% (active) | -28.6% (active) | 6.27% (active) | 24.2% | -83.9% (active) | 20.2% | 6.23% (active) | -6.21% (active) | 15.6% | 35.2% | 18% | 11.8% | 11.9% | -51.5% (active) | 
O=[N+]([O-])c1ccc([I+]c2ccccc2)cc1 | -55.1% (active) | -30.2% (active) | 67.4% | -67.6% (active) | 4.38% (active) | 60.5% | -87.8% (active) | -71.6% (active) | -15.4% (active) | -84.3% (active) | -10.5% (active) | 9.29% (active) | -0.265% (active) | 35.4% | 57.8% | -69.7% (active) | 77.9% | 1.87% (active) | 29.7% | -36.6% (active)
CCCCCCCCC(C)C(=O)N1CCCC1C(=O)N1C(CC(=O)CC)CC(C)CC1C(=O)NC(C)C(=O)NC(C)(C)C(=O)NC(C)(C)C(=O)NC(C(=O)NC(C)C(=O)NC(C)(C)C(=O)NC(C)(C)C(=O)NC(C)CN(C)CCO)C(C)CC (configuration not stated) (X4-P[X5]A[Aib][Aib]IA[Aib][Aib]-X6; configuration not given here) | 195% | -50.7% (active) | 21.2% | -81.5% (active) | -83.7% (active) | -23.8% (active) | -62.9% (active) | -62% (active) | -53.7% (active) | -75.9% (active) | -84.4% (active) | -52.1% (active) | 13.5% | -94.1% (active) | -56.5% (active) | -15.4% (active) | -26.2% (active) | -77% (active) | -72.1% (active) | 
COc1c(C)c2c(c(O)c1C/C=C(\C)CCC(=O)O)C(=O)OC2 | 33.9% | 58.8% | 38.3% | 46.6% | 9.24% (active) | 73.9% | 19.4% | 11.6% | 21.3% | 39.3% | 50.8% | 20.2% | 38.8% | 57% | 50.7% | 34.8% | 16.8% | 40.7% | 13.2% | 20.4%
NC(=S)N/N=C/c1ncccc1O | -6.55% (active) | 39% | 40.2% | 17.8% | 8.78% (active) | 2.7% (active) | 26% | 28% | -17.1% (active) | 11.2% | 12.7% | 24% | 54% | 34.8% | 9.63% (active) | 14.9% | 21.5% | -7.14% (active) | 18.9% | -56.2% (active)
